Measured values from the supplement of paper PMC9492666.
Where a name gives a salt, the structure may show the parent alone.

Tests used:
[1] = tested on: HCC1937; assay: relative cell viability, compound + erastin, vs DMSO (fraction of DMSO control); higher = less growth inhibition; conditions: 72 h
[2] = tested on: MDA-MB-231; assay: as above; conditions: 72 h
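Further: viability read by CCK-8 kit in 96-well plates, part of a combination screen pairing lipid-metabolism-targeting compounds with erastin.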

Row | SMILES | relative cell viability [1] | relative cell viability [2]
1 | CC(C)=CCC[C@](C)(O[C@@H]1O[C@H](CO)[C@@H](O)[C@H](O)[C@H]1O)[C@H]1CC[C@]2(C)[C@@H]1[C@H](O)C[C@@H]1[C@@]3(C)CC[C@H](O[C@@H]4O[C@H](CO)[C@@H](O)[C@H](O)[C@H]4O[C@@H]4O[C@H](CO)[C@@H](O)[C@H](O)[C@H]4O)C(C)(C)[C@@H]3CC[C@]12C [Ginsenoside Rd] + CCOc1ccccc1-n1c(C(C)N2CCN(C(=O)COc3ccc(Cl)cc3)CC2)nc2ccccc2c1=O [erastin] | 0.355 | 0.317
2 | CC(C)(Oc1ccc(CCNC(=O)c2ccc(Cl)cc2)cc1)C(=O)O [Bezafibrate] + CCOc1ccccc1-n1c(C(C)N2CCN(C(=O)COc3ccc(Cl)cc3)CC2)nc2ccccc2c1=O [erastin] | 0.736 | 0.937
3 | CC(C)OC(=O)CCC/C=C\C[C@@H]1[C@@H](CC[C@@H](O)CCc2ccccc2)[C@H](O)C[C@@H]1O [Latanoprost] + CCOc1ccccc1-n1c(C(C)N2CCN(C(=O)COc3ccc(Cl)cc3)CC2)nc2ccccc2c1=O [erastin] | 1 | 0.663
4 | COc1cccc(-n2c(=O)[nH]c3cc(Cl)n(-c4ccc(-c5cccc(OC)c5O)cc4)c3c2=O)c1 + CCOc1ccccc1-n1c(C(C)N2CCN(C(=O)COc3ccc(Cl)cc3)CC2)nc2ccccc2c1=O [erastin] | 0.66 | 0.852
5 | CCN(CC)CCCC(C)Nc1c2ccc(Cl)cc2nc2ccc(OC)cc12 (stereo not given) [Quinacrine dihydrochloride] + CCOc1ccccc1-n1c(C(C)N2CCN(C(=O)COc3ccc(Cl)cc3)CC2)nc2ccccc2c1=O [erastin] | 0.164 | 0.299
